CHO-K1 Ca ag: counter-screen for M1 agonists: effect in parental CHO-K1 cells; Fluo-8 calcium fluorescence; scaled to maximal ATP response, vehicle zero; activation, % at 3 µM; hit rate 0.48% among 360,000; in the data active means activation above about 15%;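 further: untransfected CHO-K1 host cells lacking M1 receptor as counterscreen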
CHO-K1 Ca PAM: nonselective calcium activators in parental CHO-K1 cells, primary screen, counter-screen for M1 PAM project, cell-based, Fluo-8 calcium fluorescence, full deck, 1536-well; hit rate 0.02% among 360,000; ATP EC20; 0% at ATP EC20, 100% at ATP max; activation, % at 3 µM;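 active means activation above the run cutoff, the mean activation of all test compounds plus 3 SD, cut at about 40% in these data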;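 further: peak over basal fluorescence ratio in a 140 s read after ATP addition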
CHO-K1 Ca antag: counter-screen for M1 antagonists: effect in parental CHO-K1 cells; ATP-induced calcium, Fluo-8 fluorescence; inhibition, % at 3 µM; hit rate 0.6% among 360,000;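 active means inhibition above a per-plate cutoff, the plate's mean sample inhibition plus 3 SD, cut at about 24% in these data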
CHRM1 agonist: human M1 muscarinic receptor agonists, primary screen, Fluo-8 calcium fluorescence, CHO-K1 cells, HTS | Muscarinic acetylcholine receptor M1 (Homo sapiens), P11229 | CHO-K1 hM1, agonist mode; 0% DMSO, 100% acetylcholine EC100 | activation, % at 3 µM | hit rate 0.33% among 360,000 | AID 588814, 2011;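 active means activation above the run's mean compound activation plus 3 SD, cut at about 16% in these data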;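 further: peak over basal fluorescence ratio within a 140 s kinetic read after compound addition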
Target sequence (P11229 whole entry, looked up): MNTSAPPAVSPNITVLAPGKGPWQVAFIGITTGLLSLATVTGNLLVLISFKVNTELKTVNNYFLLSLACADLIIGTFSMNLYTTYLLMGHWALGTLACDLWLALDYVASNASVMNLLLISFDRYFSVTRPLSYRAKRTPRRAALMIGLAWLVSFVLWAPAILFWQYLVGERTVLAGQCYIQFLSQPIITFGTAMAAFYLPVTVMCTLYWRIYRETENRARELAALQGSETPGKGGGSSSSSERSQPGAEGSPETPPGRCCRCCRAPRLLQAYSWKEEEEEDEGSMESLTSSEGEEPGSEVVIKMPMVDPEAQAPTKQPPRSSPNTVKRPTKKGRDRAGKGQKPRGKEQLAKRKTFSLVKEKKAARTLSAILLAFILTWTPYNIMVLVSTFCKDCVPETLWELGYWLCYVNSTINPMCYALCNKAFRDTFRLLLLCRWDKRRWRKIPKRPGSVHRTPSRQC
CHRM1 antagonist: human M1 muscarinic receptor antagonists, primary screen, CHO-K1 cells, Fluo-8 calcium fluorescence, 1536-well; CHO-K1 hM1, ACh EC80 antagonist; hit rate 1.3% among 360,000; inhibition, % at 3 µM; AID 588852, 2011;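 active means percent inhibition above its own plate's cutoff, namely the mean of that plate's compound wells plus 3 SD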;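 further: peak over basal fluorescence ratio during 140 s after agonist addition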
CHRM1 PAM: human M1 muscarinic receptor positive allosteric modulators, primary screen, CHO-K1 cells, Fluo-8 calcium fluorescence, 1536-well | Muscarinic acetylcholine receptor M1 (Homo sapiens), P11229 | CHO-K1 hM1, ACh EC20; 0% = ACh EC20, 100% = maximal ACh | activation, % at 3 µM | hit rate 0.088% among 360,000 | AID 588819, 2011; in the data active means activation above about 19%, passing the limit was not always enough
Of the large screens only hits and unclear results are named; the others gave an inactive call. A selection: hits, their analogues and other compounds. The true share with any hit is near 2.3%.

COc1ccc(CNC(=O)c2cccc3c(-c4cccc(C(N)=O)c4)coc23)cc1OC	CHO-K1 Ca antag 25.9, CHRM1 antagonist 38.8
CCOC(=O)/C(CCC[N+](C)(CC)CC)=N\O	CHRM1 antagonist 91
CN(C)Cc1ccccc1CCc1ccccc1	CHRM1 antagonist 59.6
CCCCC1(C(=O)OCC)CC(CSC(=N)N)OC1=O (centres undefined)	CHO-K1 Ca ag 19.0
COc1cccc(C(NC(C)=O)c2nc(-c3ccc(C)c(C)c3)cs2)c1 (centres undefined)	CHO-K1 Ca antag 26.0
COc1cccc(CCN2CCC(CNS(=O)(=O)c3cc(-c4cc(C)no4)ccc3C)CC2)c1	none
CC(C)OCCCNC(=O)C1CCC(CNS(=O)(=O)c2cccc3nsnc23)CC1 (centres undefined)	none
COc1ccc(S(=O)(=O)N(C)C[C@H]2Oc3c(NS(=O)(=O)c4cn(C)cn4)cccc3C(=O)N([C@H](C)CO)C[C@@H]2C)cc1	none
Cn1c(CCN2CCN(c3ccc(F)cc3)CC2)nc2cc(NC(=O)c3ccco3)ccc21	CHRM1 antagonist 27.4
CCOC(=O)C1CCCN(Cc2nc(C3CC3)no2)C1 (centres undefined)	none
CCSc1nsc(NC(=O)Nc2cccc(F)c2)n1	CHO-K1 Ca ag 17.8, CHRM1 antagonist 37.7
Clc1ccc(CSc2nnc(NC3=NCCCCC3)s2)cc1	CHRM1 antagonist 33
Cc1ccccc1Oc1ccc2c(c1)[C@@H]1C[C@H](N(C)C(=O)NC3CCCCC3)[C@H]([C@H](C)O)C(=O)N1CC2	none
COc1ccccc1NC(=S)N(Cc1ccccn1)Cc1ccccc1Cl	CHO-K1 Ca antag 36.1
O=c1oc2cc(O)ccc2cc1S(=O)(=O)c1ccccc1	none
Cc1cccn2c(=O)c(/C=C(\C#N)C(N)=O)c(N3CCN(Cc4ccc5c(c4)OCO5)CC3)nc12	CHRM1 antagonist 70.2
Cc1noc(C)c1NC(=O)Nc1ccc2c(c1)C(=O)N([C@H](C)CO)C[C@@H](C)[C@@H](CN(C)S(=O)(=O)c1cn(C)cn1)OCCCC[C@H](C)O2	CHO-K1 Ca antag 26
O=[N+]([O-])c1c(NCCCO)cc(Sc2nc3ccccc3s2)c2nonc12	CHRM1 antagonist 33
CC(C)(C)NS(=O)(=O)c1cc(C(=O)Nc2sccc2C#N)ccc1Cl	CHO-K1 Ca ag 23.4
N#CCCN(C(=O)COC(=O)c1ccc(CNS(=O)(=O)c2ccc(F)c(Cl)c2)cc1)c1ccc(F)cc1	CHRM1 antagonist 78.6
O=C(c1cc([N+](=O)[O-])ccc1N1CCOCC1)N1CCN(S(=O)(=O)c2ccc(F)cc2)CC1	CHRM1 antagonist 27.9
COc1ccc(NC(=S)NC(NC(=O)c2cccc(Cl)c2)C(Cl)(Cl)Cl)c([N+](=O)[O-])c1 (centres undefined)	none
O=c1ccc(-c2ccc(S(=O)(=O)NCC3CCN(Cc4ccccc4F)CC3)s2)n[nH]1	CHRM1 antagonist 93
C=CCN1C(=O)/C(=C/c2ccc(OCC(=O)O)cc2)S/C1=N/c1nccs1	none
O=C(C1CCCCC1)N1CCC2CC1c1cc(-c3ccc4c(c3)OCO4)ccc12 (centres undefined)	CHRM1 antagonist 35
COc1cccc(OCc2cc(C(=O)N3CCNC(=O)C3Cc3ccccc3)no2)c1 (centres undefined)	none
Cn1c(=S)c2[nH]c(SCCN3CCCC3)nc2n(C)c1=O	none
Cc1ccc(S(=O)(=O)Nc2ccc(Nc3ccccc3)cc2)cc1	none
NC(=O)c1ccc(NC(=O)CCN2C(=O)c3ccccc3C2=O)cc1	none
O=C(/C(=C\c1ccccc1)c1nc2ccccc2[nH]1)c1ccc(Cl)cc1	none
Cc1ccc(OCC(=O)N2CCCCC2)c(Br)c1	CHRM1 PAM 27
CCCCn1c(N)c(N(CCC(C)C)C(=O)c2cc(S(=O)(=O)N3CCOCC3)ccc2F)c(=O)[nH]c1=O	CHRM1 PAM 21
CC(=O)c1cccc(NS(=O)(=O)c2ccc(NC(=O)N3CCCCC3)cc2)c1	CHRM1 antagonist 36
O=C(NCC1CC1)c1ccc2sc([C@@H]3O[C@H](CO)[C@H](O)[C@H](O)[C@H]3O)nc2c1	none
O=c1c(O)c(-c2cccs2)oc2ccc(Cl)cc12	CHO-K1 Ca ag 76.6, CHRM1 agonist 143.7, CHRM1 antagonist 61.7
COc1ccc(NC(=O)N(C)C[C@H]2Oc3c(NC(=O)Nc4ccc5c(c4)OCO5)cccc3C(=O)N([C@H](C)CO)C[C@@H]2C)cc1	none
O=C(Nc1ccncc1)Nc1ccc(F)c(Cl)c1	CHO-K1 Ca antag 24
CN1c2ccccc2Oc2nnc(Cl)cc21	CHO-K1 Ca antag 26.7
CCOc1ccccc1OCC(=O)OCC(=O)c1c(N)n(CC(C)C)c(=O)n(C)c1=O	CHO-K1 Ca ag 17, CHRM1 antagonist 28
CN(Cc1ccc(Cl)c(Cl)c1)C(=O)C1=CC=CN2CCS(=O)(=O)N=C12	none
COc1cc(CCCN2C(=S)NC[C@@H]2c2ccccc2)cc(OC)c1OC	none
COc1cc(/C=C/C(O)=C/C(=O)/C=C/c2ccc(O)cc2)ccc1O	CHO-K1 Ca ag 17, CHRM1 agonist 18, CHRM1 antagonist 39
CC1=C(C(=O)N(C(C)C)C(C)C)CC(CC(=O)NCCN2CCOCC2)C(=O)N1CCCN1CCCC1=O (centres undefined)	CHO-K1 Ca antag 26.2
Cc1cc(C)c2oc(C(=O)N3CCN(C)CC3)cc(=O)c2c1	CHRM1 PAM 32
COc1ccc(N)c2c1C(=O)c1ccccc1C2=O	none
COc1ccccc1CN(C)C(=O)c1cc(-c2cc(OC)c(OC)c(OC)c2)nc2ccccc12	none
CCOC(=O)c1c(NC(=O)C(C)Sc2nnc(C)c(=O)[nH]2)sc2c1CCCC2 (centres undefined)	none
O=C(c1cccc(Cl)c1)C1CCCN(Cc2ccc(N3CCNC3=O)cc2)C1 (centres undefined)	CHRM1 antagonist 46
CC(=O)C(C)n1c(CN2CCN(C(=O)c3ccco3)CC2)nc2c1c(=O)n(C)c(=O)n2C (centres undefined)	none
CN1CCN(C2=C(Cl)C(=O)N(Cc3ccccc3)C2=O)CC1	CHRM1 antagonist 27.0
Clc1ccc(OCCN2CCN(c3ncnc4sccc34)CC2)cc1	CHO-K1 Ca antag 34, CHRM1 antagonist 25
O=C(NCc1ccccc1)c1ccc(C2SCC(=O)N2Cc2ccccc2)cc1 (centres undefined)	CHRM1 antagonist 58.6
Cc1ccc(C(=O)N2CCN(C/C=C/c3ccccc3)CC2)cc1S(=O)(=O)N1CCOCC1	CHRM1 antagonist 73.0
COc1cc(-c2cc3nc(NCCOc4ccccc4)ccn3n2)cc(OC)c1OC	none
